From PubChem BioAssay (NCI)
This is part of a sample that, as a whole, favours compounds with a hit. Of some 83,000 tested, about 20% had one in any assay.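 Percent growth is the endpoint: 0 to 100 indicates growth inhibition (40 means 60% inhibition), 0 means no net growth, and negative values indicate cell death.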 The source made the active and inactive calls. The calls were made as follows: active = growth percent below 10; inactive = the rest.

How the values were obtained:
Assay in all cases: NCI-60 one-dose screen, 48 h (100 = growth as untreated, 0 = no growth, -100 = all killed)
Details in all cases: 10 µM unless noted
NCI-H23 lung = system: NCI-H23 lung
NCI-H226 lung = system: NCI-H226 lung
NCI-H322M lung = system: NCI-H322M lung
HOP-62 NSCLC = system: HOP-62 NSCLC
NCI-H522 lung = system: NCI-H522 lung
A549/ATCC NSCLC = system: A549/ATCC NSCLC
786-0 renal = system: 786-0 renal
COLO 205 colon = system: COLO 205 colon
DU-145 prostate = system: DU-145 prostate
MALME-3M melanoma = system: MALME-3M melanoma
MDA-MB-231 breast = system: MDA-MB-231 breast
RXF 393 renal = system: RXF 393 renal
SF-268 CNS = system: SF-268 CNS
SF-295 CNS = system: SF-295 CNS
SF-539 CNS = system: SF-539 CNS
UACC-257 melanoma = system: UACC-257 melanoma
HCT-15 colon = system: HCT-15 colon
NCI-H460 lung = system: NCI-H460 lung
K-562 leukemia = system: K-562 leukemia
M14 melanoma = system: M14 melanoma

Measured: growth

COc1cc(/C=C/C(=O)Nc2cccnc2Nc2cc(OC)c(OC)c(OC)c2)cc(OC)c1OC
inactive: NCI-H23 lung 93% | NCI-H226 lung 93.1% | NCI-H322M lung 115% | HOP-62 NSCLC 106% | NCI-H522 lung 87.6% | A549/ATCC NSCLC 85.4% | 786-0 renal 86.3% | COLO 205 colon 113% | DU-145 prostate 105% | MALME-3M melanoma 107% | MDA-MB-231 breast 90.7% | RXF 393 renal 108% | SF-268 CNS 105% | SF-295 CNS 92.8% | SF-539 CNS 98.1% | UACC-257 melanoma 93.4% | HCT-15 colon 97.3%

CCSc1nnc2n(Cc3ccccc3)c(=O)c3c(C)c(C(N)=O)sc3n12
inactive: NCI-H23 lung 110% | NCI-H226 lung 93.8% | NCI-H322M lung 102% | HOP-62 NSCLC 101% | NCI-H522 lung 96% | A549/ATCC NSCLC 97% | 786-0 renal 105% | COLO 205 colon 121% | MALME-3M melanoma 105% | MDA-MB-231 breast 103% | RXF 393 renal 103% | SF-268 CNS 95.1% | SF-295 CNS 91.4% | UACC-257 melanoma 100% | HCT-15 colon 97.9%

Nc1nc(SCc2ccccc2Cl)c(-c2ccccc2)c(SCc2ccccc2Cl)n1
inactive: NCI-H23 lung 83.2% | NCI-H226 lung 105% | NCI-H322M lung 107% | NCI-H460 lung 85.6% | NCI-H522 lung 79.3% | A549/ATCC NSCLC 79.3% | 786-0 renal 104% | COLO 205 colon 95% | DU-145 prostate 98.2% | K-562 leukemia 85.3% | MALME-3M melanoma 110% | MDA-MB-231 breast 109% | RXF 393 renal 115% | SF-268 CNS 105% | SF-539 CNS 114% | UACC-257 melanoma 92.4% | M14 melanoma 95.3% | HCT-15 colon 81.3%

Cc1c(C)c(N2C(=O)C=CC2=O)c(C)c(C)c1N1C(=O)C=CC1=O
active: NCI-H522 lung -49.4%
inactive: NCI-H23 lung 96.3% | NCI-H226 lung 108% | NCI-H322M lung 112% | NCI-H460 lung 115% | A549/ATCC NSCLC 89.6% | 786-0 renal 93.2% | COLO 205 colon 78.7% | DU-145 prostate 104% | K-562 leukemia 77.8% | MALME-3M melanoma 126% | MDA-MB-231 breast 114% | RXF 393 renal 54.7% | SF-268 CNS 110% | SF-295 CNS 109% | SF-539 CNS 114% | UACC-257 melanoma 75.6% | M14 melanoma 86.5% | HCT-15 colon 117%

COc1ccc(COC(C)=O)cc1
inactive: NCI-H23 lung 113% | NCI-H226 lung 104% | NCI-H322M lung 112% | NCI-H522 lung 118% | A549/ATCC NSCLC 100% | 786-0 renal 99.4% | COLO 205 colon 127% | DU-145 prostate 110% | K-562 leukemia 103% | MDA-MB-231 breast 125% | RXF 393 renal 108% | SF-268 CNS 101% | SF-295 CNS 116% | SF-539 CNS 107% | UACC-257 melanoma 109% | M14 melanoma 108% | HCT-15 colon 97.6%

CCOC(=O)C1C(=O)OC2CCCCC21 (stereo not drawn)
inactive: NCI-H23 lung 101% | NCI-H226 lung 113% | NCI-H322M lung 113% | NCI-H460 lung 110% | NCI-H522 lung 108% | A549/ATCC NSCLC 102% | 786-0 renal 100% | COLO 205 colon 120% | K-562 leukemia 102% | MALME-3M melanoma 120% | MDA-MB-231 breast 101% | RXF 393 renal 119% | SF-268 CNS 111% | SF-295 CNS 114% | SF-539 CNS 105% | UACC-257 melanoma 102% | M14 melanoma 98.3% | HCT-15 colon 101%

Fc1ccc([C@@H]2CCNC[C@H]2COc2ccc3c(c2)OCO3)cc1
active: COLO 205 colon -77.5%
inactive: NCI-H23 lung 82.5% | NCI-H226 lung 83.2% | NCI-H322M lung 73.2% | NCI-H460 lung 73.5% | NCI-H522 lung 64.6% | A549/ATCC NSCLC 83% | 786-0 renal 68.2% | DU-145 prostate 92.1% | K-562 leukemia 51.7% | MALME-3M melanoma 78.4% | MDA-MB-231 breast 11.5% | RXF 393 renal 71.7% | SF-268 CNS 92.3% | SF-295 CNS 74.2% | SF-539 CNS 89.5% | UACC-257 melanoma 76.8% | M14 melanoma 49.7% | HCT-15 colon 85.8%

CC/C=C\C=C/C(=O)N/C=C/CC1Cc2cccc(O)c2C(=O)O1 (stereo not drawn)
inactive: NCI-H23 lung 77.1% | NCI-H226 lung 110% | NCI-H322M lung 119% | NCI-H460 lung 130% | NCI-H522 lung 55.2% | A549/ATCC NSCLC 84.8% | 786-0 renal 81.5% | COLO 205 colon 94.2% | DU-145 prostate 76.4% | K-562 leukemia 25.9% | MALME-3M melanoma 98.8% | MDA-MB-231 breast 64.3% | SF-268 CNS 119% | SF-295 CNS 262% | SF-539 CNS 38.3% | UACC-257 melanoma 86.7% | M14 melanoma 44.2% | HCT-15 colon 80.3%

O=[N+]([O-])c1ccc(N/N=C/c2c(O)ccc3ccccc23)nc1
inactive: NCI-H23 lung 61.4% | NCI-H226 lung 89% | NCI-H322M lung 19.7% | NCI-H460 lung 24.2% | NCI-H522 lung 18.5% | A549/ATCC NSCLC 49.2% | 786-0 renal 59.2% | COLO 205 colon 73.1% | DU-145 prostate 39.4% | K-562 leukemia 31.7% | MDA-MB-231 breast 47.5% | RXF 393 renal 67.1% | SF-268 CNS 45.8% | SF-295 CNS 25.1% | SF-539 CNS 46% | UACC-257 melanoma 29.5% | M14 melanoma 65.3% | HCT-15 colon 24.5%

CC(C)[C@H]1CC[C@H]2[C@@H](CC[C@H]3[C@](C)(CN)CCC[C@]23C)C1
inactive: NCI-H226 lung 105% | NCI-H322M lung 15.3% | HOP-62 NSCLC 56.3% | NCI-H522 lung 80% | A549/ATCC NSCLC 87% | 786-0 renal 72.9% | DU-145 prostate 11.2% | K-562 leukemia 18.7% | MALME-3M melanoma 83% | MDA-MB-231 breast 63.6% | RXF 393 renal 86.9% | SF-268 CNS 53.5% | SF-295 CNS 80.5% | SF-539 CNS 98.8% | UACC-257 melanoma 108% | M14 melanoma 93%
active: NCI-H460 lung -66.1% | COLO 205 colon -82.6%

CC(c1ccccn1)C(C)(O)C(C)c1ccccn1 (stereo not drawn)
inactive: NCI-H23 lung 104% | NCI-H226 lung 103% | NCI-H322M lung 118% | NCI-H460 lung 113% | NCI-H522 lung 112% | A549/ATCC NSCLC 106% | 786-0 renal 107% | COLO 205 colon 108% | DU-145 prostate 101% | K-562 leukemia 103% | MALME-3M melanoma 121% | MDA-MB-231 breast 92.8% | RXF 393 renal 115% | SF-268 CNS 100% | SF-295 CNS 107% | SF-539 CNS 99.7% | UACC-257 melanoma 99.8% | M14 melanoma 90.6% | HCT-15 colon 97.4%

c1ccc(-c2nnc(Nc3nnc(-c4ccccc4)s3)s2)cc1
inactive: NCI-H23 lung 109% | NCI-H226 lung 101% | NCI-H322M lung 86.9% | NCI-H460 lung 101% | NCI-H522 lung 104% | A549/ATCC NSCLC 103% | 786-0 renal 106% | COLO 205 colon 116% | DU-145 prostate 112% | K-562 leukemia 111% | MALME-3M melanoma 101% | MDA-MB-231 breast 102% | RXF 393 renal 105% | SF-268 CNS 103% | SF-295 CNS 102% | SF-539 CNS 101% | UACC-257 melanoma 99.1% | M14 melanoma 105% | HCT-15 colon 102%

C=Cc1nn2c(CCC(=O)c3nc4ccccc4[nH]3)nnc2s1
inactive: NCI-H23 lung 99.4% | NCI-H226 lung 97.5% | NCI-H322M lung 94% | NCI-H460 lung 105% | NCI-H522 lung 102% | A549/ATCC NSCLC 105% | 786-0 renal 97.5% | MALME-3M melanoma 108% | MDA-MB-231 breast 101% | RXF 393 renal 106% | SF-268 CNS 101% | SF-295 CNS 99.7% | SF-539 CNS 113% | UACC-257 melanoma 110% | M14 melanoma 92.9% | HCT-15 colon 101%

c1ccc(Nc2nnc(-c3cc(-c4cccnc4)n(-c4ccccc4)n3)s2)cc1
active: HCT-15 colon 8.1%
inactive: NCI-H23 lung 78.6% | NCI-H226 lung 99.8% | NCI-H322M lung 109% | NCI-H460 lung 80.5% | NCI-H522 lung 71% | A549/ATCC NSCLC 74.1% | 786-0 renal 77.1% | COLO 205 colon 83.3% | DU-145 prostate 94.3% | K-562 leukemia 36.1% | MALME-3M melanoma 83.3% | MDA-MB-231 breast 35.6% | RXF 393 renal 71.8% | SF-268 CNS 113% | SF-295 CNS 40.8% | SF-539 CNS 104% | UACC-257 melanoma 139%

COc1cc(C(=O)/C=C/c2cccnc2Nc2ccccc2)cc(OC)c1OC
active: NCI-H23 lung -35.3% | NCI-H226 lung -96.2% | NCI-H322M lung 7.04% | NCI-H460 lung -40.4% | NCI-H522 lung -68.7% | A549/ATCC NSCLC 2.67% | 786-0 renal -83.1% | COLO 205 colon -87.5% | DU-145 prostate -98.9% | MALME-3M melanoma -71.5% | MDA-MB-231 breast -61.1% | RXF 393 renal -97.4% | SF-268 CNS -81.1% | SF-539 CNS -54.8% | UACC-257 melanoma -88.2% | M14 melanoma -70%
inactive: SF-295 CNS 17.3%

OC(Cc1cccnc1)c1ccccc1 (stereo not drawn)
inactive: NCI-H23 lung 103% | NCI-H226 lung 107% | NCI-H322M lung 95.9% | NCI-H460 lung 98% | NCI-H522 lung 101% | A549/ATCC NSCLC 94.8% | 786-0 renal 108% | COLO 205 colon 114% | K-562 leukemia 101% | MALME-3M melanoma 111% | MDA-MB-231 breast 92.1% | RXF 393 renal 114% | SF-295 CNS 104% | SF-539 CNS 98.6% | UACC-257 melanoma 101% | HCT-15 colon 104%

COc1ccc2c(c1)nc(N)c1c3ccccc3cn21
inactive: NCI-H23 lung 79.1% | NCI-H226 lung 95.3% | NCI-H322M lung 88.1% | NCI-H460 lung 72.4% | NCI-H522 lung 58.1% | A549/ATCC NSCLC 75.9% | 786-0 renal 92.7% | MALME-3M melanoma 65.2% | MDA-MB-231 breast 85.5% | RXF 393 renal 77.1% | SF-268 CNS 81% | SF-295 CNS 79.5% | SF-539 CNS 94.3% | UACC-257 melanoma 85.9% | M14 melanoma 63.1% | HCT-15 colon 56.4%
